# S-ASM inh: Inhibitors of Secretory Acid Sphingomyelinase (S-ASM): qHTS; placental ASM, HMU-PC fluorogenic substrate, 60 min; Potency, µM (series often up to 57.5 µM), for the others: at the highest dose activity change, negative = inhibition, actives largely listed as inhibitors; 340,000 tested, 0.006% active; AID 504937, 2011; note: potency is the fitted concentration of half-maximal effect
# Target sequence (P17405 47-631 limits assumed): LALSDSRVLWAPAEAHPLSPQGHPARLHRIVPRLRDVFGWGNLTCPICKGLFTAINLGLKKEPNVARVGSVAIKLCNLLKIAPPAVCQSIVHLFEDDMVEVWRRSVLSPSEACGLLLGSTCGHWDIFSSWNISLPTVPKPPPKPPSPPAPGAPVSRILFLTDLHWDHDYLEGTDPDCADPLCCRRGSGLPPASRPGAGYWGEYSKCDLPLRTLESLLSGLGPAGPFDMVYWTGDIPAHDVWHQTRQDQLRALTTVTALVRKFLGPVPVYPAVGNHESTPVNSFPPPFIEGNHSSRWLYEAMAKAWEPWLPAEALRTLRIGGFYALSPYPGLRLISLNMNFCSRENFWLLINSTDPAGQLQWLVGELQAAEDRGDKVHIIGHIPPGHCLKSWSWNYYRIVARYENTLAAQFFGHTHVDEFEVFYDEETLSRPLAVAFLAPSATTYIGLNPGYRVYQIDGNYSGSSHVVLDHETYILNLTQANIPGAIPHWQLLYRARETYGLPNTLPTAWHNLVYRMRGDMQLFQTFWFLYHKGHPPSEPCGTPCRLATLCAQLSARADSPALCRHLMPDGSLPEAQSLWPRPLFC
#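 Steps: dispense placental human ASM, pin compound, wait 10 min at room temperature, add HMU-PC0 substrate at 9 uM final, incubate 60 min at 37 °C, add stop solution raising pH to 10, read fluorescence.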
# IL-1B inflam inh: qHTS for Inhibitors of Inflammasome Signaling: IL-1-beta AlphaLISA Primary Screen. THP-1 LPS/ATP IL-1B secretion, AlphaLISA, 16 h; stronger effect = lower value. activity change, % at 57.5 µM. 360,000 tested, 4.7% active; in the data active = activity change below about -50%; inconclusive = mostly about -30% to -49%; note: % is set by controls: 0 for no effect and ±100 for the full control effect
#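 Secreted IL-1B measured by AlphaLISA bead assay after 16 h compound exposure of THP-1 cells; compounds (final up to 57.5 uM) added 1 h before LPS (250 ng/mL) and ATP (1.25 mM) stimulation; lower signal means less secretion.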
# TDP1 cell CPT: qHTS for Inhibitors of human tyrosyl-DNA phosphodiesterase 1 (TDP1): qHTS in cells in presence of CPT; chicken DT40 Tdp1-/-;hTDP1 cells + 20 nM CPT, ATP luminescence, 48 h; Potency, µM (titrated, usually from 46.2 µM), without a hit: at the top dose activity change, negative = growth inhibition, usual class: inhibitors; 420,000 tested, 12% active; note: potency is the fitted concentration of half-maximal effect; % is set by controls: 0 for no effect and ±100 for the full control effect; nearly all actives have a fitted effect of over 55% in size
#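 Cell growth measured by CellTiter-Glo luminescence after a minimum 48 h, 37 C compound exposure with 20 nM CPT in Tdp1-knockout DT40 cells stably expressing hTDP1, seeded 400/well; qHTS titration format.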
# TDP1 cell noCPT: qHTS for Inhibitors of human tyrosyl-DNA phosphodiesterase 1 (TDP1): qHTS in cells in absence of CPT. AID 686978, 2013. DT40 Tdp1-/- hTDP1 cells, no CPT, ATP luminescence, 48 h. 420,000 tested, 15% active. Potency, µM (doses to about 46.2 µM), for inactives: at the top dose activity change, negative = growth inhibition, actives largely listed as inhibitors; note: potency is the fitted concentration of half-maximal effect; % is set by controls: 0 for no effect and ±100 for the full control effect; nearly all actives have a fitted effect of over 55% in size
#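 Growth of hTDP1-complemented DT40 Tdp1-knockout cells is measured by ATP luminescence after at least 48 hr compound exposure at 37 °C, with DMSO substituting for the 20 nM CPT used in the parallel screen.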
# TGFb SMAD3 inh: qHTS for Inhibitors of TGF-b. HepG2 CAGA-GFP TGF-b/SMAD3 reporter, GFP fluorescence, 18 h; TGF-beta stimulated, 500 pg/mL final. 410,000 tested, 1.2% active. Potency, µM (highest dose often 46.1 µM), for inactives: at the highest dose activity, negative = inhibition, hits mostly inhibitors; note: potency is the fitted concentration of half-maximal effect; % is set by controls: 0 for no effect and ±100 for the full control effect; nearly all actives have a fitted effect of over 65% in size
#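 Inhibition of TGF-beta-driven CAGA-GFP reporter expression in HEPG2 cells is measured by cellular GFP fluorescence after 18 h stimulation with 500 pg/mL recombinant TGF-beta in 1% FBS medium at 37 degrees C.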
# HepG2 viability: qHTS for Inhibitors of TGF-b: Cytotox Counterscreen; HepG2 CAGA-GFP viability, ATP luminescence, 18 h; Potency, µM (titrated, usually from 46.1 µM), without a hit: top-dose activity change, negative = cytotoxicity, actives largely listed as cytotoxic; 410,000 tested, 0.76% active; AID 588856, 2011; note: potency is the fitted concentration of half-maximal effect
#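 HepG2 CAGA-GFP cells (1000/well, DMEM with 1% FBS) received compound, then TGF-beta at 500 pg/mL final, and were incubated 18 hours at 37 degrees C. Viability was read by CellTiter-Glo luminescence. Media-only wells were set as complete cell-killing and DMSO as no toxicity.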
# Numbers without * were called inactive; ? = inconclusive; . = no result shown. In the library only some 19% were active in any assay of this set; here they are far more common. Unless noted, calls come from the whole dose curve; as a rule, active = well fitted curve in the direction sought with a large enough effect; inconclusive = small, poorly fitted or top-dose-only effect, or another doubt; inactive = no such curve, though single readings can be large; an effect the other way counts as inactive or inconclusive.
SMILES,S-ASM inh,IL-1B inflam inh,TDP1 cell CPT,TDP1 cell noCPT,TGFb SMAD3 inh,HepG2 viability
O=C(Cc1ccccc1Cl)Nc1nc2ccccc2[nH]1,2%,32,-3%,?,4%,-10%
COCCn1c(SCC(=O)NCc2ccccc2)nc2ccccc21,-10%,10,7%,-19%,0%,3%
Cc1ccc2cc(CN(C(=O)c3cccc(Cl)c3)c3ccccc3)c(=O)[nH]c2c1,.,.,12µM*,18µM*,6%,3%
Cc1cc(C)c(NC(=O)CSc2nnc3[nH]c(=O)cc(C)n23)c(C)c1,.,.,-4%,2%,-1%,-9%
N#CC(c1nc2ccccc2nc1N1CCCC1)S(=O)(=O)c1ccccc1 (stereo not given),159%,12,-1%,-24%,-14%,-22%
O=C(Nc1ccc(F)c(Cl)c1)c1cc(C2CCCN(S(=O)(=O)c3cccc4cccnc34)C2)on1 (stereo not given),.,3,?,26µM*,1%,-3%
CCn1cc(C(=O)N2CCN(c3cc(Cl)ccc3C)CC2)c(=O)c2cc(S(=O)(=O)N3CCCCC3)ccc21,.,.,?,?,-24%,-6%
N/C(=N\OC(=O)c1ccccc1)C(Cc1ccccc1)C(=O)NOC(=O)c1ccccc1 (stereo not given),-2%,-89*,2.9µM*,2.6µM*,?,-75%
O=C(NCCS(=O)c1ccc(Cl)cc1)c1cccc(Cl)c1 (stereo not given),-1%,9,2%,1%,-1%,-14%
COc1cc2c(cc1OC)CN(C(=O)C(C)(C)C)CC2,1%,-2,-3%,-7%,5%,2%
N#C/C(=C(/O)COC(=O)c1ccccc1O)c1nc2ccccc2s1,5%,14,-26%,16µM*,12%,-23%
O=C(COc1ccccc1)NCC(=O)N/N=C/c1ccc(O)cc1O,74%,120,?,16µM*,?,-15%
CC(=O)c1c(C)[nH]c(C(=O)CSc2nnc(-c3ccco3)n2Cc2ccccc2)c1C,-11%,0,23µM*,16µM*,1%,-17%
CCCCn1nnnc1C(CCSC)N1CCN(C/C=C/c2ccccc2)CC1 (stereo not given),.,-26,?,?,?,-19%
COc1ccc(C(=O)/C=C2\NCCc3cc(OC)c(OC)cc32)cc1OC,13%,?,16µM*,16µM*,-17%,-8%
Cc1ccccc1C(=O)NC1CCN(Cc2ccccc2)CC1,1%,57,0%,1%,6%,3%
COc1ccc(-c2ccc3c(N)c(C(=O)Nc4cccc(C)c4)sc3n2)cc1,.,.,16µM*,?,-10%,-17%
CO[C@H]1C[C@@H]2CC[C@@H](C)[C@@](O)(O2)C(=O)C(=O)N2CCCC[C@H]2C(=O)O[C@H](C(C)C[C@H]2CC[C@@H](O)[C@H](OC)C2)CC(=O)[C@H](C)/C=C(\C)[C@@H](O)[C@@H](OC)C(=O)[C@H](C)C[C@H](C)/C=C/C=C/C=C/1C (stereo not given in full),.,.,0.0079µM*,?,.,.
Cc1cc(C)n(CC(C)NC(=O)c2cc(COc3c(F)cccc3F)on2)n1 (stereo not given),-1%,-14,-46%,?,8%,-2%
COC(=O)C1C(=O)C(C(=O)c2ccc([N+](=O)[O-])cc2)C(=O)CC1(C)C (stereo not given),1%,-5,3%,24%,-10%,-2%
CNC(=O)C[C@H]1C(=O)N(C2CCCCC2)C[C@@H]1CSC,.,10,12%,-24%,6%,10%
CC(=O)Nc1nc(-c2ccc3c(c2)OCO3)cs1,2%,-53*,?,-14%,2%,2%
CC1=C(C(=O)Nc2ccc([N+](=O)[O-])cc2)C(c2cccc(C(F)(F)F)c2)NC(=S)N1c1ccccc1 (stereo not given),-21%,?,13µM*,16µM*,?,-56%
CC1=CC(=O)C(C(C)C)=C/C1=C(\c1cc(C(C)C)c(OP(=O)(O)O)cc1C)c1ccccc1C(=O)O,-16%,25,?,21µM*,?,-4%
Cc1ccc(-c2nnn(CC(=O)N(c3cccc(F)c3)C(C(=O)NC3CCCC3)c3ccncc3)n2)o1 (stereo not given),0%,-1,5%,-11%,1%,-14%
SMILES,S-ASM inh,IL-1B inflam inh,TDP1 cell CPT,TDP1 cell noCPT,TGFb SMAD3 inh,HepG2 viability
C=C(NC(=O)C(=C)NC(=O)c1csc(C2=NC3c4csc(n4)C4NC(=O)c5csc(n5)C(C(C)(O)C(C)O)NC(=O)C5CSC(=N5)C(=CC)NC(=O)C(C(C)O)NC(=O)c5csc(n5)C3(CC2)NC(=O)C(C)NC(=O)C(=C)NC(=O)C(C)NC(=O)C(C(C)CC)NC2C=Cc3c(C(C)O)cc(nc3C2O)C(=O)OC4C)n1)C(N)=O (stereo not given),.,.,4.1µM*,5.2µM*,.,.
Cc1c(C2=CCN(S(=O)(=O)c3ccc(Cl)cc3)CC2)c2ccccc2n1CC(=O)N1CCCC1,.,.,?,?,-5%,-3%
Cc1ccc2nc(-c3ccc(NC(=O)CSc4ccccc4)cc3)[nH]c2c1,2%,34,10µM*,16µM*,-18%,-63%
CCOc1ccc(C2NC(=O)c3c(COC)cc(C)nc3N2Cc2ccccc2)cc1OC (stereo not given),.,.,-14%,-28%,-1%,-55%
O=C(c1cc2nc(-c3ccccc3)cc(-c3ccccc3)n2n1)N1CCCC1,107%,-67*,?,?,6%,-11%
COc1cccc(C(=O)NCC(c2ccc3c(c2)OCO3)N2CCN(c3ccc(F)cc3)CC2)c1 (stereo not given),.,-24,15µM*,10µM*,-1%,-21%
COc1ccccc1N1CCN(S(=O)(=O)c2c(C)sc3ncn(CC(=O)N(C)c4ccc(Cl)cc4)c(=O)c23)CC1,.,.,18µM*,16µM*,-27%,-12%
CC(=O)Nc1sc(C)c(C)c1C(=O)OCC(=O)N(Cc1ccccc1)C(C)C,-5%,21,?,-28%,1%,5%
COc1ccc(CNC(=O)Nc2ccc3c(c2)N(C)C(=O)c2ccccc2S3)cc1,.,.,?,21µM*,-22%,-32%
COC(=O)c1scc(S(=O)(=O)C(C)C)c1N/N=C(\C#N)C(=O)c1ccc(Cl)cc1,-6%,-8,?,23µM*,?,-47%
Nc1nc2c(F)cccc2s1,2%,28,-3%,2%,-6%,-2%

# Screening results from PubChem.
